Sampled rows, rich in hits. Any-hit rate of the full collection: about 6.5%.
HCMV inh: qHTS Assay for inhibitors of the human cytomegalovirus (HCMV); activity change, negative = inhibition, % at 57.5 µM; HFF cells, HCMV-luciferase reporter, 72 h; hits give low values; 410,000 compounds, 4.5% hits; in the data active = activity change below about -60%; inconclusive = no clear call, values can overlap the other calls; inactive = above about -39%
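After 16 h attachment at 37C, HFF cells received test compound and HCMV-luciferase (1 PFU/cell); reporter luminescence read 72 h later, data normalized against buffer-only and known inhibitor Salinomycin.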
Marburg entry inh: qHTS for inhibitors of binding or entry into cells for Marburg Virus | Marburg virus pseudotyped entry inhibition, cell reporter | 300,000 compounds, 1.8% hits | Potency, µM (series often up to 37.8 µM), for inactives: at the highest dose activity change, negative = inhibition, hits mostly inhibitors; calls by dose curve; tested in HEK293 cells; also: potency is read from the fitted curve at half-maximal effect
FMDV inh: High Throughput Screening for Foot and Mouth Disease Virus Antivirals | FMDV antiviral cell-based qHTS | Potency, µM (series often up to 57.9 µM), for inactives: at the highest dose activity change, negative = inhibition, usual class: inhibitors | 410,000 compounds, 1.2% hits | AID 1159524, 2015; calls by dose curve; tested in HEK293T cells; also: read-out not given here; potency is read from the fitted curve at half-maximal effect; nearly all actives have a fitted effect of over 45% in size
VACV Venus inh: qHTS for Stage-Specific Inhibitors of Vaccinia Orthopoxvirus: Venus Reporter Primary qHTS; Vaccinia virus Venus reporter expression, fluorescence; Potency, µM (top dose mostly 36.5 µM), for the others: top-dose activity change, negative = inhibition, usual class: inhibitors; 330,000 compounds, 0.46% hits; AID 720580, 2013; calls by dose curve; tested in A549 cells; also: potency is read from the fitted curve at half-maximal effect; nearly all actives have a fitted effect of over 30% in size
Lassa entry inh: qHTS for Inhibitors of binding or entry into cells for Lassa Virus | Lassa virus pseudotype entry inhibition, cell reporter | Potency, µM (doses to about 37.9 µM), for inactives: top-dose activity change, negative = inhibition, hits mostly inhibitors | 300,000 compounds, 1.2% hits | AID 540256, 2011; calls by dose curve; tested in HEK293 cells; also: potency is read from the fitted curve at half-maximal effect; nearly all actives have a fitted effect of over 50% in size
VACV mCherry inh: qHTS for Stage-Specific Inhibitors of Vaccinia Orthopoxvirus: mCherry Reporter Primary qHTS; AID 720579, 2013; Vaccinia virus mCherry reporter infection, fluorescence; Potency, µM (doses to about 36.5 µM), inactives show at the top dose activity change, negative = inhibition, most hits filed as inhibitors; 310,000 compounds, 0.63% hits; calls by dose curve; tested in A549 cells; also: potency is read from the fitted curve at half-maximal effect; nearly all actives have a fitted effect of over 35% in size
Active calls of the source: *; i = inactive; u = inconclusive; x = not tested or not shown; ! = not active in a repeat; [ ] = another dose, or the depositor's remark. % is scaled to controls: 0 for no effect and ±100 for the full control effect.

SMILES	HCMV inh	Marburg entry inh	FMDV inh	VACV Venus inh	Lassa entry inh	VACV mCherry inh
O=C(c1ccco1)N1CCN(/C=C2\Nc3ccccc3C(=O)N2c2ccc(F)cc2)CC1	x	x	x	-4%	x	-12%
C[C@]12C(=O)N(c3cccc(F)c3)C(=O)N1[C@@H]1c3ccccc3OC[C@@H]1[C@H]2c1ccccc1	-86*	x	-6%	-17%	x	u
O=C(NCc1cccnc1)c1ccc(COc2ccccc2Br)cc1	-76*	u	u	-21%	u	i
COc1ccccc1NS(=O)(=O)c1ccc(C)c(C(=O)NC2CCN(Cc3ccccc3)CC2)c1	-76*	u	u	-19%	u	-25%
CC(=O)Nc1ccc(OC[C@@H](O)CNC(C)C)cc1	x	x	4%	x	x	x
O=c1[nH]nc(SCCS(=O)(=O)c2ccc(F)cc2)n1-c1ccc2c(c1)OCCO2	-81*	u	-28%	1.6µM*	-16%[46.1 µM]	u
Cc1oc(C(C)(C)C)cc1C(=O)NC1CCN(Cc2ccccc2)CC1	-25	10µM*	-21%	-28%	u	u
Cc1cccc(-c2nc(CSc3nncn4c3cc3oc(C)cc34)c(C)o2)c1	-6	x	6%	-3%	17%[46.1 µM]	-7%
CS(=O)(=O)c1ccc(C(=O)OCC(=O)NCC2CCCO2)cc1[N+](=O)[O-] (stereo unspecified)	x	x	x	-14%	x	-14%
COc1cccc(/C=N/Nc2ccc(S(=O)(=O)O)cc2)c1O	35	6%	13%	x	-1%	x
CCCCC1CCC(C(=O)N(CCC(C)C)c2c(N)n(CCCC)c(=O)[nH]c2=O)CC1 (stereo unspecified)	-26	x	-20%	11µM*	x	16µM*
Cn1c(=O)n(C)c2cc(N3CCOCC3)c(NS(=O)(=O)c3cccc(C#N)c3)cc21	9	x	9%	-9%	-18%[46.1 µM]	-8%
CCOC(=O)c1ccc([N+](=O)[O-])c(CS(=O)(=O)c2ccc(Cl)cc2)c1	5	x	-16%	x	x	x
CN(C)c1ccc(/C=C2\C(=O)/C(=C/c3ccc(N(C)C)cc3)c3ccccc32)cc1	x	x	x	18%	x	-8%
COc1ccc(C)cc1Nc1nc2c(S(=O)(=O)c3cccc(Cl)c3)nnn2c2ccsc12	-14	x	-9%	-2%	9%[46.1 µM]	2%
CCOC(C(=O)OCCCN(CC)CC)(c1ccccc1)c1ccccc1	u	u	u	-19%	u	i
CC(=O)c1c(C)n(-c2ccccc2)c2ccc(O)cc12	-64*	14%	-29%	x	2%	x
Cc1cccc2c1N(Cc1ccccc1OCCC(C)C)C(=O)C2=O	-93*	u	0%	-27%	u	-28%
COc1cccc(COc2cc(-n3cnc4ccccc43)sc2C(N)=O)c1	x	x	x	x	5µM*	x
CC(=O)N[C@@H](C)C(=O)NCC1Cc2cccc(-c3ccccc3C(F)(F)F)c2O1 (stereo partly specified)	x	x	-7%	-2%	x	-8%
O=C1NC(=S)S/C1=C/c1ccc(N2CCOCC2)o1	x	u	u	i	-10%	i
CN(C)CC/C=C1\c2cc(F)ccc2CSc2ccccc21	18	u	u	u	16µM*	-13%
COc1ccc(OC)c(NC(=O)NCCc2c[nH]c3ccccc23)c1	-87*	x	2%	x	x	x
CCc1ccc(CN(Cc2ccco2)C(=O)c2cc(-c3ccc(C)c(F)c3)on2)cc1	61	u	-17%	-3%	-8%[46.1 µM]	-5%
CC[C@H]1CN2CCc3cc(OC)c(OC)cc3[C@H]2C[C@@H]1C[C@@H]1NCCc2cc(OC)c(OC)cc21	x	0.22µM*	x	x	x	x
SMILES	HCMV inh	Marburg entry inh	FMDV inh	VACV Venus inh	Lassa entry inh	VACV mCherry inh
CCOC(=S)SCc1cn2ccccc2n1	-29	-16%[46.1 µM]	39%	-7%	14%	i
O=C1/C(=C\c2cc([N+](=O)[O-])ccc2O)SC(=S)N1Cc1ccc(Cl)cc1	-77*	x	u	x	x	x
Cc1cc(C)c(S(=O)(=O)NCCc2csc3nc(-c4ccc(Cl)cc4)nn23)c(C)c1	-66*	x	4%	-29%	-1%[46.1 µM]	-27%
Cc1cc(O)cc(O)c1/C=N/NC(=O)c1ccc2c(c1)OCCO2	-100*	x	-16%	u	x	2µM*
Cc1ccc2nc(Cl)c(C3CC(c4cccs4)=NN3S(C)(=O)=O)cc2c1 (stereo unspecified)	-60*	17%	42%	x	-2%	x
COc1ccc(-c2cc(=O)oc3cc(OCC(C)=O)ccc23)cc1	14	u	-18%	-11%	u	i
COc1ccc(OC)c(NC(=O)Cc2c(C(=O)O)n(C)c3ccc(C)cc23)c1	1	2%[46.1 µM]	10%	-10%	u	-19%
O=C(Cn1c(=O)oc2ccccc21)NCc1ccccc1Cl	12	x	48%	-9%	-1%[46.1 µM]	-4%
COc1cc(C=c2c3ccccc3n3c2cc(-c2ccccc2)[n+]3C)cc(OC)c1OC	-101*	u	u	263%	14µM*	i
O=C(O)COc1ccc(OCCNC[C@H](O)COc2ccccc2)cc1	x	x	-13%	-3%	x	-11%
Cc1cc2ccccn2c1C(=O)c1ccc(NN)c([N+](=O)[O-])c1	u	8.9µM*	4%	u	u	0.89µM*
COc1ccc(CCNC(=O)c2ccc3c(c2)N(Cc2ccc(F)cc2)C(=O)CS3)cc1OC	-66*	x	u	-12%	u	-12%
Cc1c(C)n(Cc2ccccc2)c2ccc(C(=O)OCCCN(C)C)cc12	-63*	10µM*	-8%	-20%	u	-8%
CCC[C@@H](CNC)NC[C@H](Cc1ccccc1)NCCCCc1ccccc1	u	x	-20%	u	x	u
Cc1cc(=O)[nH]c2ccccc12	-11	u	8%	1%	5%	-8%
N#Cc1ccc(-c2ccc(Cl)cc2)nc1SCC(=O)c1cccc(Cl)c1	-61*	0%	-7%	-16%	7%	-16%
COc1ccc(CCNC(=O)c2cnn(-c3nccc(-c4cccs4)n3)c2C)cc1OC	x	x	25%	u	x	-13%
CCN(CC)S(=O)(=O)c1ccc(S(=O)(=O)Nc2c(C)nn(C)c2C)cc1	-73*	u	u	-16%	5%	-24%
O=C(C1CCCN(c2ncnc3c2nc2n3CCCCC2)C1)N1CCN(c2ccccc2)CC1 (stereo unspecified)	-62*	x	u	x	x	x
CCSc1nnc(NC(=O)c2cnccn2)s1	x	u	x	1%	21%	i
O=C1O/C(=C/c2ccccc2)c2ccccc21	6	7%	82%	-20%	2%	-13%

Screens: PubChem, National Center for Advancing Translational Sciences (NCATS)
